# Hits are enriched below; roughly 2% of the tested compounds scored in any of these assays.
# Shn3 3UTR inh: reduction of Shn3 3'UTR firefly luciferase signal, primary screen, Schnurri-3 inhibitor project, cell-based, Clone20 osteoblasts, set 2; AID 588674, 2011; 360,000 tested, 0.52% active; inhibition, % at 12.5 µM; Clone20 osteoblast Shn3 3'UTR firefly luciferase, 24 h;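 active = mean inhibition of at least 75% with every replicate also reaching 75%; inconclusive = mean inhibition at least 75% but some replicate below; inactive = mean inhibition below 75%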;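 also: 0% = median of neutral control wells and 100% = pilot-screen positive control compound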
# LGR2 inh: inhibitors of bursicon-induced LGR2 CRE-luciferase signal, primary screen, cell-based, HEK293, CRE-luciferase reporter, bursicon stimulation | 380,000 tested, 0.35% active | inhibition, % at 9.99 µM | bursicon-stimulated, 4 h;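 active = drop in luminescence signal, shown as inhibition above about 50% in the replicate tests, limit read from the data, passing the limit was not always enough; inconclusive = probably only some replicates passing the limit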;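 also: agonist challenge used bursicon conditioned medium at about half maximal strength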
# EWS-Fli block: EWS/Fli-driven NR0B1 reporter inhibitors, primary screen, A673 cells, NR0B1 luciferase, luminescence, MLPCN library | viability-normalised | inhibition, % at 12.6 µM | 350,000 tested, 0.67% active;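 active = mean inhibition of at least 50% after viability correction, with every replicate also passing that limit; inconclusive = mean reaches 50% but only one of two replicates passes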;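 also: firefly luciferase signal divided by Alamar Blue viability fluorescence both relative to DMSO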
# PAX8 inh HTS: inhibitors of PAX8-driven TPO luciferase reporter, primary screen, RMG-I cells, single concentration. SteadyGlo, 24 h. inhibition, % at 12.6 µM. 360,000 tested, 1.2% active. AID 652154, 2013;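 active = mean replicate inhibition at least 60% with every replicate also reaching 60%; inconclusive = only one of the two criteria is met; inactive = mean below 60% and not all replicates reaching 60%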;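 also: luciferase light reporting Pax8 driven TPO promoter activity; plate controls were median of neutral control wells for no effect and mitoxantrone controls for full effect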
# KKLEB cytotox: cytotoxicity in KKLEB CF airway cells, primary screen, cytotoxicity control for CF NF-kB inhibitor project, cell-based, uHTS, fluorescence assay plates; KKLEB CF airway cells viability, ATPlite luminescence, overnight; hits give low values; cells stimulated with P. aeruginosa culture filtrate; activity change (cytotoxicity), % at 5 µM; 360,000 tested, 0.36% active; AID 602141, 2011;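 active = corrected activity change at or below -50% at 5 µM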
# CF NFkB inh: inhibitors of PAF-induced NF-kB signaling, primary screen, cell-based, GFP fluorescence, uHTS. 360,000 tested, 0.86% active. inhibition, % at 5 µM. AID 588850, 2011. KKLEB NF-kB-GFP reporter, GFP fluorescence overnight;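 active = at least 50% inhibition at 5 µM, scaled per plate between neutral and stimulator controls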;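 also: PAF is a Pseudomonas aeruginosa culture filtrate used as stimulus; plate controls were PAF-stimulated DMSO wells for no effect and unstimulated DMSO wells for full effect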
# * = called active by the depositor; u = inconclusive; x = not tested or not shown.
SMILES,Shn3 3UTR inh,LGR2 inh,EWS-Fli block,PAX8 inh HTS,KKLEB cytotox,CF NFkB inh
COc1cccc(-c2ccc([C@@H]3[C@H]4CN(C(=O)Cc5ccncc5)CCCCN4[C@H]3CO)cc2)c1,x,-12,x,-17,x,x
COC(=O)C(Cc1ccc(N(CCCl)CCCl)cc1)N=Cc1ccccc1O (stereo unspecified),54,-26,67*,97*,-48,75*
COc1cc2nc(CN3CC=C(c4ccccc4)CC3)[nH]c(=O)c2cc1OC,-72,-2,8,34,-7,69*
COC(=O)C[C@H]1CC[C@@H]2NC[C@@H](O)COC[C@H]2O1,x,4,7,-6,x,x
COC(=O)C1=C(c2cc3ccccc3o2)C[C@@H]2CC[C@H]1N2C(=O)N1CCCCC1,36,5,58*,29,-15,33
CCC(=O)N1[C@@H]2Cn3c(ccc(-c4cccc(F)c4)c3=O)[C@H]1[C@@H](C(=O)OC)[C@@H]2CO,x,5,0,-3,x,x
C/C1=C\[C@@H](C)C/C=C/[C@H]2[C@@H]3O[C@]3(C)[C@@H](C)[C@H]3[C@H](Cc4c[nH]c5ccccc45)NC(=O)[C@]32C(=O)/C=C/C(=O)[C@@H]1O,88*,x,x,x,-53*,73*
CC(C)(C)c1cc([N+](=O)[O-])cc(C(C)(C)C)c1O,x,45,2,67*,x,x
CCOC(=O)[C@]12Cc3cc(C)ccc3[C@H]1N(C1CCCCC1)C(=O)c1cc(OC)ccc12,x,68*,46,104*,x,x
COCC(=O)N1[C@@H]2c3ccc(C4=CCCC4)c(=O)n3C[C@H]1[C@H](CO)[C@H]2C(=O)OC,x,-16,2,-1,x,x
O=C(O)[C@@H]1[C@@H](CO)[C@@H]2Cn3c(ccc(-c4ccncc4)c3=O)[C@H]1N2S(=O)(=O)c1ccccc1F,x,-12,-3,x,x,x
CN1[C@H](CO)[C@H]2c3ccccc3NC[C@H]21,x,-13,6,-6,x,x
CCN1/C(=C\C=C\C2=[N+](CC)c3ccccc3C2(C)C)C(C)(C)c2ccccc21,96*,x,x,x,-36,-26
C[N+]1(C)[C@@H]2CC[C@H]1CC(OC(=O)C(c1ccccc1)c1ccccc1)C2 (stereo partly specified),-12,0,7,-13,1,-2
Cc1[nH]nc2ccc(-c3cncc(OC[C@@H](N)Cc4c[nH]c5ccccc45)c3)cc12,96*,x,x,x,-87*,85*
O=C(Cc1ccccn1)N1CCCCN2[C@@H](CO)[C@H](c3ccc(Br)cc3)[C@@H]2C1,x,-15,1,6,x,x
Cc1cc(O)c2c(c1)C(=O)C13C(=C2O)C(=O)[C@H]2[C@@H](O)[C@@H]1[C@H]1[C@H](O)[C@@H]3C(=O)C3=C(O)c4c(O)cc(C)cc4C(=O)C312 (stereo partly specified),58,x,x,x,-14,79*
COC1=C(C)C(=O)C2=C(C1=O)C(CO)N1C(C#N)C3CC4C(C1C2N1CCOC41)N3C (stereo unspecified),-6,-3,1,92*,-23,88*
COC(=O)[C@H]1[C@H](CO)[C@H]2Cn3c(ccc(C4=CCCCC4)c3=O)[C@@H]1N2C(=O)Cc1ccccn1,x,-9,-11,16,x,x
O=[N+]([O-])/C=C/c1c(Cl)cccc1Cl,77,-15,0,4,-3,57*
COc1cccc(C(c2nnnn2-c2c(C)cccc2C)N2CCC(n3c(=O)[nH]c4ccccc43)CC2)c1OC (stereo unspecified),-2,30,9,18,-6,20
COc1cc(/C=C(/C)[N+](=O)[O-])ccc1OCc1ccccc1Cl,96*,x,x,x,-66*,85*
COc1ccc(-n2nnnc2C(c2ccccc2OC(F)(F)F)N2CCC(n3c(=O)[nH]c4ccccc43)CC2)cc1 (stereo unspecified),8,37,-2,25,3,18
C[C@H]1CCC/C=C/[C@@H]2C[C@H](O)C[C@H]2[C@H](O)/C=C/C(=O)O1,97*,17,54*,110*,17,76*
NC(=S)c1cn(C2OC(CO)C(O)C2O)c2ncnc(N)c12 (stereo unspecified),97*,102*,49,108*,-79*,90*
SMILES,Shn3 3UTR inh,LGR2 inh,EWS-Fli block,PAX8 inh HTS,KKLEB cytotox,CF NFkB inh
CC=Cc1ccc2n(c1=O)C[C@@H]1[C@@H](CO)[C@H](C(=O)OC)[C@H]2N1C(=O)CC1CC1 (mixture of isomers),x,-6,7,-14,x,x
COC(=O)[C@@H]1[C@@H](CO)[C@@H]2Cn3c(ccc(C4=CCCC4)c3=O)[C@H]1N2C(=O)CC1CC1,x,18,-1,x,x,x
CN(C)c1ccc(/C=C/c2cc[n+](C)c3ccccc23)cc1,81,33,4,95*,2,-114
O=[N+]([O-])c1c(Cl)c(Cl)c(Cl)c(Cl)c1Cl,7,15,3,-4,-13,-4
N#CC(C#N)=NNc1ccc(-n2ccc(C(F)(F)F)n2)cc1,x,78*,23,94*,-46,79*
O=c1[nH]c(=S)[nH]c(O)c1N=Nc1ccc(S(=O)(=O)N2CCc3ccccc32)cc1,-24,-18,24,-3,-26,56*
O=C(Cc1cccnc1)N1CCCCN2[C@@H](CO)[C@@H](c3ccc(C#CC4CCCC4)cc3)[C@@H]2C1,x,-4,10,-10,x,x
CCOC(=O)[C@]12Cc3cc(C)ccc3[C@H]1N(C(C)C)C(=O)c1ccccc12,x,69*,26,56,x,x
O=C(Cc1cccnc1)N1CCCCN2[C@@H](CO)[C@@H](c3ccc(/C=C/c4ccccc4)cc3)[C@@H]2C1,x,-3,2,6,x,x
O=C(Cc1ccncc1)N1CCCCN2[C@H](C1)[C@H](c1ccc(C#Cc3ccccc3F)cc1)[C@@H]2CO,x,7,14,77*,x,x
Cc1cccc(C)c1-n1nnnc1C(CCc1ccccc1)N1CCC(n2c(=O)[nH]c3ccccc32)CC1 (stereo unspecified),16,11,37,-18,-18,48
CCC(=O)N1[C@@H]2c3ccc(-c4cccc(F)c4)c(=O)n3C[C@H]1[C@H](CO)[C@H]2C(=O)OC,x,-4,4,-2,x,x
